# Test results published in publication PMC7862700, “An all-to-all approach to the identification of sequence-specific readers for epigenetic DNA modifications on cytosine”.
# Tests used:
# Experiment in all cases: DAPPL (digital affinity profiling via proximity ligation, sequencing); 10 mM Tris-HCl pH 7.5, 50 mM NaCl, 1 mM DTT, 4% glycerol, room temperature, 30 min; GST-TFs on glutathione beads, 16-mer random dsDNA library, 0.1% formaldehyde crosslink after washing; high values mean tight binding
# FEV = target: T1, FEV (Homo sapiens, UniProt Q99581 1-238); conditions: protein: recombinant; tags: N-terminal GST; dsDNA, one strand shown
# T1 sequence: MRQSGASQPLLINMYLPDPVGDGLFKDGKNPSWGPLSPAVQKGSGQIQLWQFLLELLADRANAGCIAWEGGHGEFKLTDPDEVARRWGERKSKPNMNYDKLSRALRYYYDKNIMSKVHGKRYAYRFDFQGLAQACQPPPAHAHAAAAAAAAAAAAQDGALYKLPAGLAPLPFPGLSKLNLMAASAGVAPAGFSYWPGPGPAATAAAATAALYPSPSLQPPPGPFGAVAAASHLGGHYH
# In short: (§1)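 Binding signal is given per hexamer as its read frequency for a factor divided by its frequency in the tag-only sample. GST-fused human transcription factors were expressed in yeast, captured on glutathione beads, barcoded with DNA and pooled with that sample, then incubated with 200 nmole of a 16-mer random double-stranded DNA library in Tris/NaCl/DTT/glycerol buffer for 30 min at room temperature. The pools were then washed, crosslinked, proximity-ligated, amplified by PCR and sequenced on an Illumina NextSeq500.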
# ETV5 = ETV5 (Homo sapiens, UniProt P41161 1-510); conditions: protein: recombinant; tags: N-terminal GST; dsDNA, one strand shown
# In short: as §1
# HSF1 = HSF1 (Homo sapiens, UniProt Q00613 1-529); conditions: protein: recombinant; tags: N-terminal GST; chain copies: 3; dsDNA, one strand shown
# In short: as §1
# SPIC = target: T2, SPIC (Homo sapiens, UniProt Q8N5J4 1-248); conditions: protein: recombinant; tags: N-terminal GST; dsDNA, one strand shown
# T2 sequence: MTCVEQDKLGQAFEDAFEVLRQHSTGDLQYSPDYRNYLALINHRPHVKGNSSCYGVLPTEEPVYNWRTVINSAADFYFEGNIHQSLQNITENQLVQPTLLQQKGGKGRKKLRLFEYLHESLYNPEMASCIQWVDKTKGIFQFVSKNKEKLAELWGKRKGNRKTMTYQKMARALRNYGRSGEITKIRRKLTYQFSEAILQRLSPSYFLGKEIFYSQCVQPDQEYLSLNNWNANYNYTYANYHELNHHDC
# In short: as §1
# ELF4 = ELF4 (Homo sapiens, UniProt Q99607 1-663); conditions: protein: recombinant; tags: N-terminal GST; dsDNA, one strand shown
# In short: as §1
# ELK4 = target: T3, ELK4 (Homo sapiens, UniProt P28324-2 1-405); conditions: protein: recombinant; tags: N-terminal GST; dsDNA, one strand shown
# T3 sequence: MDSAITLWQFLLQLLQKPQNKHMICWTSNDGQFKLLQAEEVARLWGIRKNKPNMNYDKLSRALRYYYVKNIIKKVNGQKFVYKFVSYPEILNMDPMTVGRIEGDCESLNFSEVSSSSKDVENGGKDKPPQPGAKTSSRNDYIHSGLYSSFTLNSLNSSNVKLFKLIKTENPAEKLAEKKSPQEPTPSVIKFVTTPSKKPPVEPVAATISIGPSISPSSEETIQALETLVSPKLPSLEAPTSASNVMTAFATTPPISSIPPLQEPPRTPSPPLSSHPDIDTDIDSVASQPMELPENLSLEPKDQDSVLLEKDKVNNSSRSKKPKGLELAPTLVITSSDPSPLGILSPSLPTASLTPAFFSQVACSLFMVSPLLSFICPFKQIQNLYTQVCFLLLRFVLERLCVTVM
# In short: as §1
# ETV2 = target: T4, ETV2 (Homo sapiens, UniProt O00321 1-342); conditions: protein: recombinant; tags: N-terminal GST; dsDNA, one strand shown
# T4 sequence: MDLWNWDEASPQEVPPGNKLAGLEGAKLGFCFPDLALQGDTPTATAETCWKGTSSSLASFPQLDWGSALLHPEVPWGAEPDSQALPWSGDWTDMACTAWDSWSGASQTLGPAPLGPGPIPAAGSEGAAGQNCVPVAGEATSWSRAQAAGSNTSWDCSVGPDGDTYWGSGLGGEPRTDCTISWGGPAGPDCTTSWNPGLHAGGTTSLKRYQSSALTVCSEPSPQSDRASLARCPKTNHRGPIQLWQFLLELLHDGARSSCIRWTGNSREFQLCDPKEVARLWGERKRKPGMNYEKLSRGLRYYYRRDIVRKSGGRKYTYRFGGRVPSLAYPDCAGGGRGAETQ
# In short: as §1
# ELF3 = target: T5, ELF3 (Homo sapiens, UniProt P78545 1-371); conditions: protein: recombinant; tags: N-terminal GST; dsDNA, one strand shown
# T5 sequence: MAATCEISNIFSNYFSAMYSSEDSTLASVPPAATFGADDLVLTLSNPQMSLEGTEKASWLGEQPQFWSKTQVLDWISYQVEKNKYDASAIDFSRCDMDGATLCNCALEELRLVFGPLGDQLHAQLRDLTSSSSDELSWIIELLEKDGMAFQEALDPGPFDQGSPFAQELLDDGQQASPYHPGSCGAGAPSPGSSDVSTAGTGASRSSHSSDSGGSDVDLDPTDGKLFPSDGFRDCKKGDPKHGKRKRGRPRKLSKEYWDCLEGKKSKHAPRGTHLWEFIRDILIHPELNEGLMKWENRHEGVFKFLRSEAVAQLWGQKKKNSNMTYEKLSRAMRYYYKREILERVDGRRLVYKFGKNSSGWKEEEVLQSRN
# In short: as §1
# CRX = CRX (Homo sapiens, UniProt O43186 1-299); conditions: protein: recombinant; tags: N-terminal GST; dsDNA, one strand shown
# In short: as §1
# ETV1 = ETV1 (Homo sapiens, UniProt P50549 1-477); conditions: protein: recombinant; tags: N-terminal GST; dsDNA, one strand shown
# In short: as §1
# ERF = target: T6, ERF (Homo sapiens, UniProt P50548 1-548); conditions: protein: recombinant; tags: N-terminal GST; dsDNA, one strand shown
# T6 sequence: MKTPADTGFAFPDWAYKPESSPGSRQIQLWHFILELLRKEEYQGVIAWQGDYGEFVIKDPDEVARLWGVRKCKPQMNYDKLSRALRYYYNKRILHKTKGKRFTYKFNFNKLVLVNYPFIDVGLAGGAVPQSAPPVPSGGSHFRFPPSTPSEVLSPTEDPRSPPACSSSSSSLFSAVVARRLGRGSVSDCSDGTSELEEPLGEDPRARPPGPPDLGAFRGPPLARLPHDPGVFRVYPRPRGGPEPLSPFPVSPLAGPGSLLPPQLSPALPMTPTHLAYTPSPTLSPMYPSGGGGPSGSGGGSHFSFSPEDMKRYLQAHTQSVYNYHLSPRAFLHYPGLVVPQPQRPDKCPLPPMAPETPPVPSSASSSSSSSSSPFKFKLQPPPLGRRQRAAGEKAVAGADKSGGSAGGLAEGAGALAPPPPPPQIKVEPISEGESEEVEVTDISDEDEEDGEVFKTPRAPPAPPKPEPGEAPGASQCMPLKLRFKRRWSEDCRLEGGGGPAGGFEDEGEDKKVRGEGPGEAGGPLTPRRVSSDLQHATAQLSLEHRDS
# In short: as §1
# ETV3L = target: T7, ETV3L (Homo sapiens, UniProt Q6ZN32 1-361); conditions: protein: recombinant; tags: N-terminal GST; dsDNA, one strand shown
# T7 sequence: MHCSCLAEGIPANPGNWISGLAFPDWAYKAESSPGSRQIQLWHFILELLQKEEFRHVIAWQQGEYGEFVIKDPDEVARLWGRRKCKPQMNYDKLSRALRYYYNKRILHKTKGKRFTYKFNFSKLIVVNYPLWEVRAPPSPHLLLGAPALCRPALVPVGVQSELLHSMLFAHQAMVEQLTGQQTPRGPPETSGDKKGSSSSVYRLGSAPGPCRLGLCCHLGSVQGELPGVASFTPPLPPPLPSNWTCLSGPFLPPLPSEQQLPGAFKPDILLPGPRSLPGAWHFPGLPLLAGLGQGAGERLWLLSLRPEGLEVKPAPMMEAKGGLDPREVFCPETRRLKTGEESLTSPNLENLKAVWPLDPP
# In short: as §1
# ETS2 = target: T8, ETS2 (Homo sapiens, UniProt P15036 1-469); conditions: protein: recombinant; tags: N-terminal GST; dsDNA, one strand shown
# T8 sequence: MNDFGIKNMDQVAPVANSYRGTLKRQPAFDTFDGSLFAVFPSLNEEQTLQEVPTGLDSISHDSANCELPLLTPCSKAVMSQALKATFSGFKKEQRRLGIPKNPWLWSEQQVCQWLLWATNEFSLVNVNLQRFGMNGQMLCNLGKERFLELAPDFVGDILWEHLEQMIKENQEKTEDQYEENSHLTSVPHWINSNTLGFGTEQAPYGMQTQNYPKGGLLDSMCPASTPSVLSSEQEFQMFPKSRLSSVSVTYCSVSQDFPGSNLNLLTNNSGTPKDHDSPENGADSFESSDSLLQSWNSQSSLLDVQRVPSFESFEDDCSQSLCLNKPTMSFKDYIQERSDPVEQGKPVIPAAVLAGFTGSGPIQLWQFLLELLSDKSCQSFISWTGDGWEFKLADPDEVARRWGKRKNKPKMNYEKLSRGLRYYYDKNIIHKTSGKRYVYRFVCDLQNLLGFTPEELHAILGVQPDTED
# In short: as §1
# SPDEF = target: T9, SPDEF (Homo sapiens, UniProt O95238 1-335); conditions: protein: recombinant; tags: N-terminal GST; dsDNA, one strand shown
# T9 sequence: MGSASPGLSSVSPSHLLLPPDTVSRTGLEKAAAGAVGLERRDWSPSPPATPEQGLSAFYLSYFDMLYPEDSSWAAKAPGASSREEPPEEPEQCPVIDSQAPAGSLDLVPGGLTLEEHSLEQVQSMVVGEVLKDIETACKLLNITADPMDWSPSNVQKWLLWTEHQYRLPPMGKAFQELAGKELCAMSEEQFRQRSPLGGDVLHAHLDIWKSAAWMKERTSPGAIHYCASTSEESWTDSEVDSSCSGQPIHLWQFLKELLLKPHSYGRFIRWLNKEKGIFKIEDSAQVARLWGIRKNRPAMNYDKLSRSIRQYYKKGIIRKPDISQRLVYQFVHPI
# In short: as §1
# ETV7 = target: T10, ETV7 (Homo sapiens, UniProt Q9Y603 1-341); conditions: protein: recombinant; tags: N-terminal GST; dsDNA, one strand shown
# T10 sequence: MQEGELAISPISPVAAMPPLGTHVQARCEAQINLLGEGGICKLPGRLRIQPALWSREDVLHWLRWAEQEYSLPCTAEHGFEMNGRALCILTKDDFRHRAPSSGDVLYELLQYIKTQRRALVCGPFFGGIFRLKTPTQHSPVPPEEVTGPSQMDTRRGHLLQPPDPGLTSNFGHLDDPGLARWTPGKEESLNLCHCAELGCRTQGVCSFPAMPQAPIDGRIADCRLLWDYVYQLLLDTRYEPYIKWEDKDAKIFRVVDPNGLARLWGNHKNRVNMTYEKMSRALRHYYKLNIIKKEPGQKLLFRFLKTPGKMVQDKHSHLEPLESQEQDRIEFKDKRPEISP
# In short: as §1
# ELF5 = target: T11, ELF5 (Homo sapiens, UniProt Q9UKW6-2 1-255); conditions: protein: recombinant; tags: N-terminal GST; dsDNA, one strand shown
# T11 sequence: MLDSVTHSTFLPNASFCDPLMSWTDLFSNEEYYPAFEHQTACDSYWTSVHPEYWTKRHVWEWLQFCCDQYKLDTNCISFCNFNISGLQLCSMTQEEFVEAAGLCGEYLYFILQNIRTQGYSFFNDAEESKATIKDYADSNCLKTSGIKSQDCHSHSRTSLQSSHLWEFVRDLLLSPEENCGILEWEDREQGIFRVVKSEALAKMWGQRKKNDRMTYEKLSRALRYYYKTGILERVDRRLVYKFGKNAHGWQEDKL
# In short: as §1
# ETV3 = target: T12, ETV3 (Homo sapiens, UniProt P41162-2 1-143); conditions: protein: recombinant; tags: N-terminal GST; dsDNA, one strand shown
# T12 sequence: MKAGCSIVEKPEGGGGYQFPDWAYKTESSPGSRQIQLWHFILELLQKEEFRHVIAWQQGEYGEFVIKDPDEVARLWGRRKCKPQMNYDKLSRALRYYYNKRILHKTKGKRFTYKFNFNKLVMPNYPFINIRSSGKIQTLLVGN
# In short: as §1
# ETV6 = ETV6 (Homo sapiens, UniProt P41212 1-452); conditions: protein: recombinant; tags: N-terminal GST; dsDNA, one strand shown
# In short: as §1
# ETV6, sequence (P41212 whole entry): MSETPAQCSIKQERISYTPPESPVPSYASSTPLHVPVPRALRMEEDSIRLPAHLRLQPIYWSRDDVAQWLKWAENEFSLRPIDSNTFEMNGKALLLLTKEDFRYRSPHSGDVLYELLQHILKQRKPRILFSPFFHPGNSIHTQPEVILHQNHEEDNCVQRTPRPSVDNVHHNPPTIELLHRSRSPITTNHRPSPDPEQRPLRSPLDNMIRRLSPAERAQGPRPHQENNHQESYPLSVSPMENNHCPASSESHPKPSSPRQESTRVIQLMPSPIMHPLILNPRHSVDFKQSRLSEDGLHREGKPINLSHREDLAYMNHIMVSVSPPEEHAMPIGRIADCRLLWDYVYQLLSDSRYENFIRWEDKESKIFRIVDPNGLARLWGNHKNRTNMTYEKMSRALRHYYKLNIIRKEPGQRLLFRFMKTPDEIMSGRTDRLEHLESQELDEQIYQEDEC
# ETV1, sequence (P50549 whole entry): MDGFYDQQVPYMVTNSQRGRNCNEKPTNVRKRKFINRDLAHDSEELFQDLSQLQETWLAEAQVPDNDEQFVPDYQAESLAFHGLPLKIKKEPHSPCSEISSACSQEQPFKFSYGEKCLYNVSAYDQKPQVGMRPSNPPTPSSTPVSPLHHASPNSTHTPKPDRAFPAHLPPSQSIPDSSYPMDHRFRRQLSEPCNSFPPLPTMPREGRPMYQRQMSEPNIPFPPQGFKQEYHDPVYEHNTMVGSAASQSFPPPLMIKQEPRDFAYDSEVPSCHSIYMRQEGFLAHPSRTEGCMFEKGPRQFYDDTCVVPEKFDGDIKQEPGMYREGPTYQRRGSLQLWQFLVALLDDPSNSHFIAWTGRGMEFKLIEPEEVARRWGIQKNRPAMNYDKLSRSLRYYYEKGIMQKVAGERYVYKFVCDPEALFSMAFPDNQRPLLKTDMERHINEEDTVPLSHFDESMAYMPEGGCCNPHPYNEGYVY
# ELF4, sequence (Q99607 whole entry): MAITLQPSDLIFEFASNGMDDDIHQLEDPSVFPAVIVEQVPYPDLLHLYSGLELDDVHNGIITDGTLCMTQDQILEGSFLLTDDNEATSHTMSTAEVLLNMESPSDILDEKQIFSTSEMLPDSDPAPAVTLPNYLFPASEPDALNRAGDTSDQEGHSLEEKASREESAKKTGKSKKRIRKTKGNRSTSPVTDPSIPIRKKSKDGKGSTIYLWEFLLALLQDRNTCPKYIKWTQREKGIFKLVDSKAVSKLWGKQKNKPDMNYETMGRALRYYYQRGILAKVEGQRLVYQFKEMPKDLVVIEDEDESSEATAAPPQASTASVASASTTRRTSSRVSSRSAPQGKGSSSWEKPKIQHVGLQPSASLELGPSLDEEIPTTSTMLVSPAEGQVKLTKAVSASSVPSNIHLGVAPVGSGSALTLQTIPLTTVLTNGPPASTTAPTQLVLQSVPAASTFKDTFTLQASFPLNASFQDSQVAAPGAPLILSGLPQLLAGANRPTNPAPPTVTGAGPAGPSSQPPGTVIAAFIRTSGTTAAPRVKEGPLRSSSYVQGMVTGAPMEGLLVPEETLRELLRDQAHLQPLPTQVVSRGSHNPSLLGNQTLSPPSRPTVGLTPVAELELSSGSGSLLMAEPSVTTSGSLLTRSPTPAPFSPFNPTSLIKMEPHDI
# ETV5, sequence (P41161 whole entry): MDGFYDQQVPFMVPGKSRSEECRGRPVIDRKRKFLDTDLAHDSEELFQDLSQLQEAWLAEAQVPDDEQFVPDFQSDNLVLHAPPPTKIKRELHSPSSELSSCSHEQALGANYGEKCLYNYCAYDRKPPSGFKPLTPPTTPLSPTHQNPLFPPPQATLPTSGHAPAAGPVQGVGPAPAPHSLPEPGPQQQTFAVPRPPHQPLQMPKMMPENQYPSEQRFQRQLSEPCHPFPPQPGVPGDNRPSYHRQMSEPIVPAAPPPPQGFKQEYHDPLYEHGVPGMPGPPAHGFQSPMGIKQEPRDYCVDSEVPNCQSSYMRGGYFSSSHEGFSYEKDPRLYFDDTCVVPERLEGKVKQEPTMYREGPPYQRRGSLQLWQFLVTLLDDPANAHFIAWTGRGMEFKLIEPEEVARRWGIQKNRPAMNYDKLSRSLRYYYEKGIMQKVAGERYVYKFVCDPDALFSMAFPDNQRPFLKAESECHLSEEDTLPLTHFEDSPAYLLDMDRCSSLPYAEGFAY
# CRX, sequence (O43186 whole entry): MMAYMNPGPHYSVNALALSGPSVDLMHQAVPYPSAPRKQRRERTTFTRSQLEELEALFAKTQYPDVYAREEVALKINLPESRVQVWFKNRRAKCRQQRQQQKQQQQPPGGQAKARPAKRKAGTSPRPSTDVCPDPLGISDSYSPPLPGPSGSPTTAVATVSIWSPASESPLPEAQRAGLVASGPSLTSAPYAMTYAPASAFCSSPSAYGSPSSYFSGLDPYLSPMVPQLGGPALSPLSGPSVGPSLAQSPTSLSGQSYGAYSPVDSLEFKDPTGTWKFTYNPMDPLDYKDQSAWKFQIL
# HSF1, sequence (Q00613 whole entry): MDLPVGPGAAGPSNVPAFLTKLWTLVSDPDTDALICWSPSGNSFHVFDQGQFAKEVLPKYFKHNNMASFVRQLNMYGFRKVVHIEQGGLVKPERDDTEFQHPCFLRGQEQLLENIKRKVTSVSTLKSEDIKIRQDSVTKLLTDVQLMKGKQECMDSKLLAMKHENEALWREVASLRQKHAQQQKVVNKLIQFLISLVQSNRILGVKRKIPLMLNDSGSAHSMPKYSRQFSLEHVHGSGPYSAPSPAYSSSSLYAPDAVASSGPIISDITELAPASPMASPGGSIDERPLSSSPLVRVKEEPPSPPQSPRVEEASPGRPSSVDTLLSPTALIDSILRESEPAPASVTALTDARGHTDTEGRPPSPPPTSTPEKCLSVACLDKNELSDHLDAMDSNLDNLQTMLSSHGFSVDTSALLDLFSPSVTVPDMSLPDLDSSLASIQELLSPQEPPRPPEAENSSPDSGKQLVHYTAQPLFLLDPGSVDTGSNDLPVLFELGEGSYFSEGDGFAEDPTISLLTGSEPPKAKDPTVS
sequence,measurement,setting,value
TAGTAT,binding signal,FEV,"1.28 fold enrichment (6-mer frequency, TF over GST control)"
same,binding signal,ETV5,"1.33 fold enrichment (6-mer frequency, TF over GST control)"
same,binding signal,HSF1,"1.55 fold enrichment (6-mer frequency, TF over GST control)"
same,binding signal,SPIC,"1.43 fold enrichment (6-mer frequency, TF over GST control)"
same,binding signal,ELF4,"1.3 fold enrichment (6-mer frequency, TF over GST control)"
same,binding signal,ELK4,"1.31 fold enrichment (6-mer frequency, TF over GST control)"
same,binding signal,ETV2,"1.34 fold enrichment (6-mer frequency, TF over GST control)"
same,binding signal,ELF3,"1.3 fold enrichment (6-mer frequency, TF over GST control)"
same,binding signal,CRX,"1.68 fold enrichment (6-mer frequency, TF over GST control)"
same,binding signal,ETV1,"1.23 fold enrichment (6-mer frequency, TF over GST control)"
same,binding signal,ERF,"1.29 fold enrichment (6-mer frequency, TF over GST control)"
same,binding signal,ETV3L,"1.23 fold enrichment (6-mer frequency, TF over GST control)"
same,binding signal,ETS2,"1.27 fold enrichment (6-mer frequency, TF over GST control)"
same,binding signal,SPDEF,"1.15 fold enrichment (6-mer frequency, TF over GST control)"
same,binding signal,ETV7,"1.44 fold enrichment (6-mer frequency, TF over GST control)"
same,binding signal,ELF5,"1.25 fold enrichment (6-mer frequency, TF over GST control)"
same,binding signal,ETV3,"1.26 fold enrichment (6-mer frequency, TF over GST control)"
same,binding signal,ETV6,"1.29 fold enrichment (6-mer frequency, TF over GST control)"
